Data from publication PMC7862700, “An all-to-all approach to the identification of sequence-specific readers for epigenetic DNA modifications on cytosine”.

Columns and labels:
Test in all cases: DAPPL (digital affinity profiling via proximity ligation, sequencing); 10 mM Tris-HCl pH 7.5, 50 mM NaCl, 1 mM DTT, 4% glycerol, room temperature, 30 min; GST-TFs on glutathione beads, 16-mer random dsDNA library, 0.1% formaldehyde crosslink after washing; high values mean tight binding
[1] = molecular target: T1, FEV (Homo sapiens, UniProt Q99581 1-238); conditions: protein: recombinant; tags: N-terminal GST; dsDNA, one strand shown
T1 sequence: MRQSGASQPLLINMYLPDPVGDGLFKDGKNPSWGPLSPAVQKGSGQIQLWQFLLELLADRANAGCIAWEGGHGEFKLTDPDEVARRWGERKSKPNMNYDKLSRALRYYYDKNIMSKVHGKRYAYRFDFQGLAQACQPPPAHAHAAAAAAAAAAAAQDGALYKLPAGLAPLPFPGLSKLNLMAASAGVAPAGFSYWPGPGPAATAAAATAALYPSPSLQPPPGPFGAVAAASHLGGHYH
In short: (§1)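 Human transcription factors were made in yeast as GST fusions, captured on glutathione beads and barcoded with DNA. With a tag-only sample included, the pool was incubated with 200 nmole of a random double-stranded 16-mer DNA library in Tris/NaCl/DTT/glycerol buffer at room temperature for 30 min, then crosslinked with 0.1% formaldehyde after washing, ligated by proximity, amplified and sequenced. For binding signal, each hexamer's read frequency for a factor is divided by its frequency for the tag-only sample.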

[2] = molecular target: ETV5 (Homo sapiens, UniProt P41161 1-510); conditions: protein: recombinant; tags: N-terminal GST; dsDNA, one strand shown
In short: as §1

[3] = molecular target: HSF1 (Homo sapiens, UniProt Q00613 1-529); conditions: protein: recombinant; tags: N-terminal GST; chain copies: 3; dsDNA, one strand shown
In short: as §1

[4] = molecular target: T2, SPIC (Homo sapiens, UniProt Q8N5J4 1-248); conditions: protein: recombinant; tags: N-terminal GST; dsDNA, one strand shown
T2 sequence: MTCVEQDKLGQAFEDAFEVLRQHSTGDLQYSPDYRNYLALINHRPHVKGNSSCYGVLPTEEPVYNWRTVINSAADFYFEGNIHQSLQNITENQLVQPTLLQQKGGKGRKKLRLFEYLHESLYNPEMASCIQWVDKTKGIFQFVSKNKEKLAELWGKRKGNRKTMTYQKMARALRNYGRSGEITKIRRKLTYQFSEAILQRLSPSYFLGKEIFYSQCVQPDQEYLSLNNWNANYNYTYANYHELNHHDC
In short: as §1

[5] = molecular target: ELF4 (Homo sapiens, UniProt Q99607 1-663); conditions: protein: recombinant; tags: N-terminal GST; dsDNA, one strand shown
In short: as §1

[6] = molecular target: T3, ELK4 (Homo sapiens, UniProt P28324-2 1-405); conditions: protein: recombinant; tags: N-terminal GST; dsDNA, one strand shown
T3 sequence: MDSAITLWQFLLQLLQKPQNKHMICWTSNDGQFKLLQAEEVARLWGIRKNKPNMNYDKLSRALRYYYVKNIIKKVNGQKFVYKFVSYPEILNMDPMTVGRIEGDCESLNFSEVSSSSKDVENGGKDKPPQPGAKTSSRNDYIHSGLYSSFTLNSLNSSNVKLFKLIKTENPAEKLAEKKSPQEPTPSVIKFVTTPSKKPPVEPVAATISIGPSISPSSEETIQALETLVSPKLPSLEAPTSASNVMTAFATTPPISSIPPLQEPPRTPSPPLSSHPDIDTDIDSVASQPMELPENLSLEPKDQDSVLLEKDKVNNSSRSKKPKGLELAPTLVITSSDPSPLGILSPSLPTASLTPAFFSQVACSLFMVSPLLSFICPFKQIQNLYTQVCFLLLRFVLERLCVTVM
In short: as §1

[7] = molecular target: T4, ETV2 (Homo sapiens, UniProt O00321 1-342); conditions: protein: recombinant; tags: N-terminal GST; dsDNA, one strand shown
T4 sequence: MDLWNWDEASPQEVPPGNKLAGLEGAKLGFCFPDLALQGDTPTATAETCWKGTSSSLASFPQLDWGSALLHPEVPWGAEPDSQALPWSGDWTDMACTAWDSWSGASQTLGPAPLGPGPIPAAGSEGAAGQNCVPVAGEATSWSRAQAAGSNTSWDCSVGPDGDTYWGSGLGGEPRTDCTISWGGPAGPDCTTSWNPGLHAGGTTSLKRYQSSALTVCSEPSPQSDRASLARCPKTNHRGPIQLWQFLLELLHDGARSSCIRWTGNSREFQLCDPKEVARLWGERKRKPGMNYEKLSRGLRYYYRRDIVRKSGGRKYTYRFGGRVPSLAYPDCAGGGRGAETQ
In short: as §1

[8] = molecular target: T5, ELF3 (Homo sapiens, UniProt P78545 1-371); conditions: protein: recombinant; tags: N-terminal GST; dsDNA, one strand shown
T5 sequence: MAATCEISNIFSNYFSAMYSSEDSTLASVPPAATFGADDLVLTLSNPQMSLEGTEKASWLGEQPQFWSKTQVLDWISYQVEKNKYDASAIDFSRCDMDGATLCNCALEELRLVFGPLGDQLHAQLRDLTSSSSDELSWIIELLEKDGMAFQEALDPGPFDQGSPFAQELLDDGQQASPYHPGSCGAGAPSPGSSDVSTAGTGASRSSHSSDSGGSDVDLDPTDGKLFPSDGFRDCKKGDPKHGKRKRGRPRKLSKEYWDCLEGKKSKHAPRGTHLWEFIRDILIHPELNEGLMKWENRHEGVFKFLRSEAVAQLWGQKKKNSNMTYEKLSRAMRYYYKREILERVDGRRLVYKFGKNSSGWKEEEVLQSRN
In short: as §1

[9] = molecular target: CRX (Homo sapiens, UniProt O43186 1-299); conditions: protein: recombinant; tags: N-terminal GST; dsDNA, one strand shown
In short: as §1

[10] = molecular target: ETV1 (Homo sapiens, UniProt P50549 1-477); conditions: protein: recombinant; tags: N-terminal GST; dsDNA, one strand shown
In short: as §1

[11] = molecular target: T6, ERF (Homo sapiens, UniProt P50548 1-548); conditions: protein: recombinant; tags: N-terminal GST; dsDNA, one strand shown
T6 sequence: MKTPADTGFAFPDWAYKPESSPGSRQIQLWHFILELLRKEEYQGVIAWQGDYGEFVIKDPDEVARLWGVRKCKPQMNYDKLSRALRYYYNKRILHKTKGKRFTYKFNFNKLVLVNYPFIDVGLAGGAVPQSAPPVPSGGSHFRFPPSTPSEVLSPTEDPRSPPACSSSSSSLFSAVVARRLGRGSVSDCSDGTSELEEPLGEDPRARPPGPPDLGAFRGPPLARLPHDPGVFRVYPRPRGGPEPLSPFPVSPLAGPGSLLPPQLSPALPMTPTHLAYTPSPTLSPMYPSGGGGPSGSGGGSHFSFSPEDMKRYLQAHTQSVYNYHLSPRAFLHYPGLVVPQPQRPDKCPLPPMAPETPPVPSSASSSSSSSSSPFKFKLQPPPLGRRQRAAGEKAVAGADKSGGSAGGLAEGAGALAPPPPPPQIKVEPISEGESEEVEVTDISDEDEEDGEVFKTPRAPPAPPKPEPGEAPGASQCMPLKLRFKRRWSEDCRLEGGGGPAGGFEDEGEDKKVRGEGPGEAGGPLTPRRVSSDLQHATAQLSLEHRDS
In short: as §1

[12] = molecular target: T7, ETV3L (Homo sapiens, UniProt Q6ZN32 1-361); conditions: protein: recombinant; tags: N-terminal GST; dsDNA, one strand shown
T7 sequence: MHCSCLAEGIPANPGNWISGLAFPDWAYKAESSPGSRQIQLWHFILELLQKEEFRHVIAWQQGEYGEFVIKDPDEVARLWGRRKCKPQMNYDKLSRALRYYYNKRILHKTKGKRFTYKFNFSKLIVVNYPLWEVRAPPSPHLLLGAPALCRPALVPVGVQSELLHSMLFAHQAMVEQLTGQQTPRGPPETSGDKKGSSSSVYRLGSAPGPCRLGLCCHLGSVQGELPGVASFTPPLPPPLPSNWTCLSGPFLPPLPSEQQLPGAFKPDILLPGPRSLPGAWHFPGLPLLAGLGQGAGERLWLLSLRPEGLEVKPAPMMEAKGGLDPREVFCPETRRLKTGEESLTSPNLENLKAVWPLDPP
In short: as §1

[13] = molecular target: T8, ETS2 (Homo sapiens, UniProt P15036 1-469); conditions: protein: recombinant; tags: N-terminal GST; dsDNA, one strand shown
T8 sequence: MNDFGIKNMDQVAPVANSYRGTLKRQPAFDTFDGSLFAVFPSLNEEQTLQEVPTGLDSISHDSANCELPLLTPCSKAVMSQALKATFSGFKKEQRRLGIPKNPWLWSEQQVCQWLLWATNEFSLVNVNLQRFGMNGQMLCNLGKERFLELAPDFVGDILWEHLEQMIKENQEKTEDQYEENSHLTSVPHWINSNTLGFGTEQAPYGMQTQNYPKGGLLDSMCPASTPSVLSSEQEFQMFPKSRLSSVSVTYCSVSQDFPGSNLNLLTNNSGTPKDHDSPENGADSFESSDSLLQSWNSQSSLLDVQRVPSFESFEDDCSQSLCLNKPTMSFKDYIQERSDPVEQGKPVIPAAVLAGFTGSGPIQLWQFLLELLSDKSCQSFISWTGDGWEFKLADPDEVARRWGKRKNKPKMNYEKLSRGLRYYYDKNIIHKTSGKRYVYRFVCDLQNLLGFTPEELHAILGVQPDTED
In short: as §1

[14] = molecular target: T9, SPDEF (Homo sapiens, UniProt O95238 1-335); conditions: protein: recombinant; tags: N-terminal GST; dsDNA, one strand shown
T9 sequence: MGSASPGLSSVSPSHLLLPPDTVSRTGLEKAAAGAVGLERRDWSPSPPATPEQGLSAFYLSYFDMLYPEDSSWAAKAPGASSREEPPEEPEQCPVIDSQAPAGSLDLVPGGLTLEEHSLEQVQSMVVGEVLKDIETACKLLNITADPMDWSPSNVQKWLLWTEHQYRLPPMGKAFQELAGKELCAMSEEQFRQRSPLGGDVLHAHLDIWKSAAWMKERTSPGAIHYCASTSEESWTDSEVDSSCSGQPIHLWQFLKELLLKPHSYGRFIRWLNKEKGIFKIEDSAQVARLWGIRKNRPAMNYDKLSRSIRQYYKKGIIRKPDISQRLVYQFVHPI
In short: as §1

[15] = molecular target: T10, ETV7 (Homo sapiens, UniProt Q9Y603 1-341); conditions: protein: recombinant; tags: N-terminal GST; dsDNA, one strand shown
T10 sequence: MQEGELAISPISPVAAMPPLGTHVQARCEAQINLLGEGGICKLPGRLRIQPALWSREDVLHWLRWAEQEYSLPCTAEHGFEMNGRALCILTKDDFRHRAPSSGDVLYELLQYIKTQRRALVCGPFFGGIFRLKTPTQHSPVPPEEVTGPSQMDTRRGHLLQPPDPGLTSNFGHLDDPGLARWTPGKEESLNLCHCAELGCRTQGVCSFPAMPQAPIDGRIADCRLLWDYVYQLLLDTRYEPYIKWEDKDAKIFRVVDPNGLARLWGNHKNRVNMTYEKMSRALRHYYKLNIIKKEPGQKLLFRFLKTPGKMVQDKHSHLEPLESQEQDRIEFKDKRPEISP
In short: as §1

[16] = molecular target: T11, ELF5 (Homo sapiens, UniProt Q9UKW6-2 1-255); conditions: protein: recombinant; tags: N-terminal GST; dsDNA, one strand shown
T11 sequence: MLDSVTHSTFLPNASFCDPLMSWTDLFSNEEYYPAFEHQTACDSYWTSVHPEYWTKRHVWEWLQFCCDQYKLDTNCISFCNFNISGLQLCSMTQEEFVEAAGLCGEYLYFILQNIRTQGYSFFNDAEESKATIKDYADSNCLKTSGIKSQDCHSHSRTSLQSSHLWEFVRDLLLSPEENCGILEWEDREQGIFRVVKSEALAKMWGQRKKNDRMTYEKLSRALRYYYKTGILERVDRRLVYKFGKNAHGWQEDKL
In short: as §1

[17] = molecular target: T12, ETV3 (Homo sapiens, UniProt P41162-2 1-143); conditions: protein: recombinant; tags: N-terminal GST; dsDNA, one strand shown
T12 sequence: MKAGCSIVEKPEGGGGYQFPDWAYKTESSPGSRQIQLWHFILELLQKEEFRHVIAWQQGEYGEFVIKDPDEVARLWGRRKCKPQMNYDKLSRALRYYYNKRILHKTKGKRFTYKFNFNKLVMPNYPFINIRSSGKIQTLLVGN
In short: as §1

[18] = molecular target: ETV6 (Homo sapiens, UniProt P41212 1-452); conditions: protein: recombinant; tags: N-terminal GST; dsDNA, one strand shown
In short: as §1

Sequence of HSF1 (Q00613 whole entry): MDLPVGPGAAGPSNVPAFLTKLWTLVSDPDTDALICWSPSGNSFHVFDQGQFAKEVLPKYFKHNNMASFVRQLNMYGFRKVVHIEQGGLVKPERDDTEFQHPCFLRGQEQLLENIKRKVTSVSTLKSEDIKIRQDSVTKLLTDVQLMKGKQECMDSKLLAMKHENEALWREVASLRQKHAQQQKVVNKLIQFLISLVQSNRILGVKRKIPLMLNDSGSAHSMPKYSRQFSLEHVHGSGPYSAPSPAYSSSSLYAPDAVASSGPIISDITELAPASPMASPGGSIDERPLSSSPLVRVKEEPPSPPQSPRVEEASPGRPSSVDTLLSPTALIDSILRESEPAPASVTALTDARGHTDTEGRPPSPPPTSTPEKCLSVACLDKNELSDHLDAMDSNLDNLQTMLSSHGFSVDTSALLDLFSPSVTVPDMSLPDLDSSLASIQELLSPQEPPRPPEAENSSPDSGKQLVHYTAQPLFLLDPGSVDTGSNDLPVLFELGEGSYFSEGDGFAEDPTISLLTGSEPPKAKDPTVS
Sequence of ETV6 (P41212 whole entry): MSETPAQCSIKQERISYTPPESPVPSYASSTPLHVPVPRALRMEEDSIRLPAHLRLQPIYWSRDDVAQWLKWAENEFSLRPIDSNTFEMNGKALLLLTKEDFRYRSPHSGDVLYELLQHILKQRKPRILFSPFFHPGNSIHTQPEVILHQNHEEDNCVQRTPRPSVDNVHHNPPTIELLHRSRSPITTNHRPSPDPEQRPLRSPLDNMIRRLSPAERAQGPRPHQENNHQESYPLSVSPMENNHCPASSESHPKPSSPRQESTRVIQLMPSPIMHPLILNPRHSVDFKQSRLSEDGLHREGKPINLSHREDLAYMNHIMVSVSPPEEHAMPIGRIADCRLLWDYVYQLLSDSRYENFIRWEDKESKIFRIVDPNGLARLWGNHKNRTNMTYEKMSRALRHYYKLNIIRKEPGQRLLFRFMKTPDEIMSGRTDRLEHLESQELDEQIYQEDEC
Sequence of ETV1 (P50549 whole entry): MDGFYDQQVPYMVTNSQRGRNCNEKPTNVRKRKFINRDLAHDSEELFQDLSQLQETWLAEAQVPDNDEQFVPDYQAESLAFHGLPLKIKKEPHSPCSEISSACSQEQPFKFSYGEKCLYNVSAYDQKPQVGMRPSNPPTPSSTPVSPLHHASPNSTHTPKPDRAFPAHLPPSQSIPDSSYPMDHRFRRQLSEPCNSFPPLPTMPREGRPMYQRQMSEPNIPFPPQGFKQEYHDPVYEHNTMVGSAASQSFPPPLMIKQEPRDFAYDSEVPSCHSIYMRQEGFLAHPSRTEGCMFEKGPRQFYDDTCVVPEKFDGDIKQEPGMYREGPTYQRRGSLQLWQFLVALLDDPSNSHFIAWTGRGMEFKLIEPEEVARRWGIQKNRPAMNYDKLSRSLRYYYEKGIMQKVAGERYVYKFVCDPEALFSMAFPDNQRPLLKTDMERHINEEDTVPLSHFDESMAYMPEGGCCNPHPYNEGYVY
Sequence of CRX (O43186 whole entry): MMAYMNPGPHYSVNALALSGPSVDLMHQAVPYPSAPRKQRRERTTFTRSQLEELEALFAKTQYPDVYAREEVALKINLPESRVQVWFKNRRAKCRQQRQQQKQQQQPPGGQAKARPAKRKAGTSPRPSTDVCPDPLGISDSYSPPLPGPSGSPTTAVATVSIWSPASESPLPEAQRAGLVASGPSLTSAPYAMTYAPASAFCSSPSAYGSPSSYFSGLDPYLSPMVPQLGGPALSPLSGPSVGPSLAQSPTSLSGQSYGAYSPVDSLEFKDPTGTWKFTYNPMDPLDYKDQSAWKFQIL
Sequence of ETV5 (P41161 whole entry): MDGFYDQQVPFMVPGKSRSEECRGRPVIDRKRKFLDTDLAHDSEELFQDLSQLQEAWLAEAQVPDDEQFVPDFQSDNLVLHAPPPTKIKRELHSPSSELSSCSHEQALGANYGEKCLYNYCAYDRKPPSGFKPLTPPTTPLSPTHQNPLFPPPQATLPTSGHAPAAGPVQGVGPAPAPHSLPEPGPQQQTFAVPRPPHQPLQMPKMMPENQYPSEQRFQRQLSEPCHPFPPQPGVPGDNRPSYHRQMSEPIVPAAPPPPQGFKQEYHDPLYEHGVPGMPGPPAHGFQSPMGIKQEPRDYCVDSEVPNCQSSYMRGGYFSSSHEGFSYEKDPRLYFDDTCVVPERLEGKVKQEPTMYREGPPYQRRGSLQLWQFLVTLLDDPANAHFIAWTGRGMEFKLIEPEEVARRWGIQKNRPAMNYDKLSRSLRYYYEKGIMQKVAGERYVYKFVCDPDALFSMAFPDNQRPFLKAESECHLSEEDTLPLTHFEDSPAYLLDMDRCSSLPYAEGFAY
Sequence of ELF4 (Q99607 whole entry): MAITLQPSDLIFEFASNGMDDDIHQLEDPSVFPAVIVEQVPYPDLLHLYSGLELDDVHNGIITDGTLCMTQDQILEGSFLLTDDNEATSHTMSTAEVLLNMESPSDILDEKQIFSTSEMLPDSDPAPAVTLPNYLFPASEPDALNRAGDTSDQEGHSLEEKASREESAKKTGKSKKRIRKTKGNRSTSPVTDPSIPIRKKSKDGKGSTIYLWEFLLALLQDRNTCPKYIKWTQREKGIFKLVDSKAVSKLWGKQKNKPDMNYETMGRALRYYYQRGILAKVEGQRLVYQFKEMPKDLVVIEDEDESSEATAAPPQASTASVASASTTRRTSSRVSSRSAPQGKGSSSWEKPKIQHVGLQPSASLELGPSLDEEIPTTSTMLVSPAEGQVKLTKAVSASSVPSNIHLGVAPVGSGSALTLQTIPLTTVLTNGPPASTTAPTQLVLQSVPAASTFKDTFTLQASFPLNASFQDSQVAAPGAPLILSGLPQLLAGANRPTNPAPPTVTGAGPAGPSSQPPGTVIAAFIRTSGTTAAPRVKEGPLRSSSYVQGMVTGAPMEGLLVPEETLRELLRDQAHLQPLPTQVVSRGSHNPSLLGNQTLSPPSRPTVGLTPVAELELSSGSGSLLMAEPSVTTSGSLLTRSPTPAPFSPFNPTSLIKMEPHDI

## TAGCTC
[1]
  binding signal: 1.19 fold enrichment (6-mer frequency, TF over GST control)
[2]
  binding signal: 1.25 fold enrichment (6-mer frequency, TF over GST control)
[3]
  binding signal: 1.24 fold enrichment (6-mer frequency, TF over GST control)
[4]
  binding signal: 1.19 fold enrichment (6-mer frequency, TF over GST control)
[5]
  binding signal: 1.22 fold enrichment (6-mer frequency, TF over GST control)
[6]
  binding signal: 1.26 fold enrichment (6-mer frequency, TF over GST control)
[7]
  binding signal: 1.37 fold enrichment (6-mer frequency, TF over GST control)
[8]
  binding signal: 1.17 fold enrichment (6-mer frequency, TF over GST control)
[9]
  binding signal: 1.46 fold enrichment (6-mer frequency, TF over GST control)
[10]
  binding signal: 1.21 fold enrichment (6-mer frequency, TF over GST control)
[11]
  binding signal: 1.04 fold enrichment (6-mer frequency, TF over GST control)
[12]
  binding signal: 1.14 fold enrichment (6-mer frequency, TF over GST control)
[13]
  binding signal: 1.21 fold enrichment (6-mer frequency, TF over GST control)
[14]
  binding signal: 1.24 fold enrichment (6-mer frequency, TF over GST control)
[15]
  binding signal: 1.24 fold enrichment (6-mer frequency, TF over GST control)
[16]
  binding signal: 1.1 fold enrichment (6-mer frequency, TF over GST control)
[17]
  binding signal: 1.17 fold enrichment (6-mer frequency, TF over GST control)
[18]
  binding signal: 1.14 fold enrichment (6-mer frequency, TF over GST control)
